The source of these data is PubChem BioAssay.

The source made the active and inactive calls.

The nature of assay [1]: small molecules captured by biotinylated probe aFSTL3 – biochemical, small-molecule microarray, fluorescence 635/667, stem cell growth factor project, primary screen (AID 1064).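 Note: measures binding of the biotinylated anti-FSTL3 antibody to printed compounds.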 The conditions noted are these: higher = more signal.
Assay [2] can be described thus: binders from COS7 lysate, DM2A8 probe, primary screen, torsin A project, cell lysate, small-molecule microarray, fluorescence 635/667 (AID 1065). Conditions: higher = more signal, COS7 lysate expressing mutant human TOR1A.
Assay [3] is described as follows: small molecules captured by biotinylated probe aFGF2 – biochemical, small-molecule microarray, fluorescence 635/667, stem cell growth factor project, primary screen (AID 1067).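 Note: measures binding of biotinylated aFGF2 protein to printed compounds on slides; z-score merges feature fluorescence and signal-to-noise across triplicate slides.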 Conditions: higher = more signal.
Assay [4] can be described thus: small molecules captured by biotinylated probe aFGF10 – biochemical, small-molecule microarray, fluorescence 635/667, stem cell growth factor project, primary screen (AID 1071).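 Note: score merges 667 nm spot intensity and signal to noise from triplicate slides.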 Conditions: higher = more signal.
Assay [5] has as its target Neurogenic locus notch homolog protein 2 (Homo sapiens) (UniProt Q04721). The assay can be described thus: small molecules binding Notch2 protein – biochemical, small-molecule microarray, 635 nm fluorescence, stem cell growth factors, primary screen (AID 1073). Conditions: higher = more signal.
The target of assay [6] is Pro-neuregulin-1, membrane-bound isoform (Homo sapiens) (UniProt Q02297). The assay can be described thus: small molecules binding neuregulin-1 protein – biochemical, small-molecule microarray, fluorescence 635/667, psychiatric disease protein project, primary screen (AID 1075).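 Note: score combines 667 nm spot fluorescence with signal to noise.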 The conditions noted are these: NRG1 binding, 635 nm fluorescence, higher = more signal.
Pro-neuregulin-1, membrane-bound isoform (Homo sapiens), sequence (Q02297 whole entry, looked up, the tested form may be a part, canonical isoform): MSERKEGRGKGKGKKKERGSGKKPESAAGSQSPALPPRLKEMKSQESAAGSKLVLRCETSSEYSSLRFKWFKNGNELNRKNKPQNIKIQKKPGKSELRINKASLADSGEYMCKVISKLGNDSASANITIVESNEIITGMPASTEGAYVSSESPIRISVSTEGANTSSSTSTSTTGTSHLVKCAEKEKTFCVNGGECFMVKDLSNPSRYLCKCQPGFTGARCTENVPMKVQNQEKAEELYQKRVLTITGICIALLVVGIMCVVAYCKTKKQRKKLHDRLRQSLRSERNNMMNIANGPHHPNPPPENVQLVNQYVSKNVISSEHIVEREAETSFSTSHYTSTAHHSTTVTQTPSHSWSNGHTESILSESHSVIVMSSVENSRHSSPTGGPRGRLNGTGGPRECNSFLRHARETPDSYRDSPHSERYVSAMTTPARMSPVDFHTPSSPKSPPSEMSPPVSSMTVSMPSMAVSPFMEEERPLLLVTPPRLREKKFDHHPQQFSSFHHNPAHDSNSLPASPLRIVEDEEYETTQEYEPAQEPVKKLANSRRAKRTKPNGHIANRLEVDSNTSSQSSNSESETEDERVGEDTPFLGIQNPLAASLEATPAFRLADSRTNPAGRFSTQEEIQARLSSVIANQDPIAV
Assay [7] deals with Neuregulin-1 EGF-like domain. The assay can be described thus: small molecules binding NRG1 EGF domain – biochemical, small-molecule microarray, 635 nm fluorescence, primary screen (AID 1081).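 Note: binding of the protein to compounds printed on small-molecule microarray slides.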 The conditions noted are these: higher = more signal.
The nature of assay [8]: FRG1 expression reporter modulators in myotubes – cell-based, C2C12 myotubes, firefly/Renilla luciferase, luminescence, FRG1 inhibition for FSHD, primary screen (AID 1084). The conditions noted are these: FRG1 promoter luciferase, higher = more signal, called active from +8 up or from −8 down.
Assay [9] can be described thus: small molecules captured by biotinylated probe aFST – biochemical, small-molecule microarray, fluorescence 635/667, stem cell growth factor project, primary screen (AID 1086).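 Note: score merges 667 nm fluorescence with signal-to-noise of each printed compound spot.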 The conditions noted are these: higher = more signal.
The nature of assay [10]: binders of probe aHhip on microarray, primary screen, stem cell growth factor project, biochemical, small-molecule microarray, fluorescence 635/667 (AID 1087).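 Note: score merges spot fluorescence at 667nm with spot signal to noise ratio.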 The conditions noted are these: higher = more signal.
For assay [11], the system named is PRMT1 (protein arginine N-methyltransferase 1). Description: small molecules binding arginine methyltransferase PRMT1 – biochemical, small-molecule microarray, 635 nm fluorescence, primary screen (AID 1088).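 Note: binding of Prmt1 protein to compounds spotted on small-molecule microarray slides.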 The conditions noted are these: higher = more signal.
Assay [12] can be described thus: growth effects on S. cerevisiae YJM789 – YJM789 clinical isolate, OD600, 24 h, basal, primary screen (AID 1089).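 Note: growth of clinical yeast isolate S. cerevisiae YJM 789 seeded 1000 cells per well; test concentration not given here.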 Conditions: higher = more signal, called active from +8 up or from −8 down.
Assay [13] in a line: S. pombe growth modifiers, basal conditions – strain 972, OD600, 24 h, no modulator, primary screen (AID 1090).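 Note: basal condition with compound alone and no growth modifier present; test concentration not given here.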 The conditions noted are these: S. pombe 972 growth, higher = more signal, called active from +8 up or from −8 down.
Assay [14] is described as follows: budding yeast growth modifiers under rapamycin – strain BY4716, OD600, 96 h, primary screen (AID 1091). Note: test concentration not given here. Conditions: S. cerevisiae BY4716 + rapamycin, higher = more signal, called active from +8 up or from −8 down.
Assay [15] has as its target Torsin-1A-interacting protein 2 (Homo sapiens) (UniProt Q8NFQ8). Description: small molecules binding lysate-expressed LULL1 – cell lysate, human LULL1 lysate, 635/667 nm fluorescence, primary screen (AID 1092).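 Note: probe is lysate of COS7 cells overexpressing human LULL1; score merges per-feature 667 nm fluorescence with signal-to-noise.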 The conditions noted are these: small-molecule microarray, hLULL1 lysate binding, 635 nm fluorescence; higher = more signal.
The nature of assay [16]: optical density change of DRC41 E. coli – strain DRC41, OD650, 24 h, E. coli filamentation project, primary screen (AID 1093).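 Note: MC1000 strain lacking acrAB efflux and sulA so SOS filamentation is blocked; test concentration not given here.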 Conditions: E. coli DRC41 growth, higher = more signal, called active from +8 up or from −8 down.
Assay [17] can be described thus: probe aLefty2 binding to arrayed compounds – biochemical, biotinylated probe, 635/667 nm fluorescence, primary screen (AID 1094).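 Note: score merges spot fluorescence near 667 nm with spot signal-to-noise ratio.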 Conditions: small-molecule microarray, higher = more signal.
The subject of assay [18] is Noggin (protein binding on small-molecule microarray). The assay can be described thus: small molecules binding Noggin protein – biochemical, 635/667 nm fluorescence, primary screen (AID 1095).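 Note: score merges 667 nm feature fluorescence with signal to noise over triplicate slides.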 The conditions noted are these: 635 nm fluorescence, higher = more signal.
Assay [19] addresses Neurogenic locus notch homolog protein 3 (Homo sapiens) (UniProt Q9UM47). The assay can be described thus: small molecules binding NOTCH3 protein – biochemical, 635/667 nm fluorescence, primary screen (AID 1096). Conditions: small-molecule microarray, 635 nm fluorescence, higher = more signal.
The nature of assay [20]: probe aEGFR binding to arrayed compounds – biochemical, biotinylated probe, 635/667 nm fluorescence, primary screen (AID 1097).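 Note: probe is a biotinylated anti-EGFR antibody binding compounds printed on slides; score combines fluorescence near 667 nm and signal to noise of each spot.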 Conditions: small-molecule microarray, higher = more signal.

Torsin-1A-interacting protein 2 (Homo sapiens), sequence (Q8NFQ8 whole entry, looked up): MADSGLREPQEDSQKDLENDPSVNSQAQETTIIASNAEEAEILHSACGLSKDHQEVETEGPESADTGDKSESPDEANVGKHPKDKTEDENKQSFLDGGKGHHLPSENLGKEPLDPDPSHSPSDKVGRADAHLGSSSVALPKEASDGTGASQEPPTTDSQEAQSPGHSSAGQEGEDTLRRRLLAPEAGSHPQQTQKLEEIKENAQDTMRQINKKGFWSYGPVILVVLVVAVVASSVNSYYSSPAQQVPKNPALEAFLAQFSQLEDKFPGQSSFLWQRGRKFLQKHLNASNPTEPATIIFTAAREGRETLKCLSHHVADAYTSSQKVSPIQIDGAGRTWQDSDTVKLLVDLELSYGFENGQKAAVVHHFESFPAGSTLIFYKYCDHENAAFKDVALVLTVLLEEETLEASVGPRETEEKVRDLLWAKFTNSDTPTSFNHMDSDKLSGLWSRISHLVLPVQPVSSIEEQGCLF
Neurogenic locus notch homolog protein 3 (Homo sapiens), sequence (Q9UM47 whole entry, looked up): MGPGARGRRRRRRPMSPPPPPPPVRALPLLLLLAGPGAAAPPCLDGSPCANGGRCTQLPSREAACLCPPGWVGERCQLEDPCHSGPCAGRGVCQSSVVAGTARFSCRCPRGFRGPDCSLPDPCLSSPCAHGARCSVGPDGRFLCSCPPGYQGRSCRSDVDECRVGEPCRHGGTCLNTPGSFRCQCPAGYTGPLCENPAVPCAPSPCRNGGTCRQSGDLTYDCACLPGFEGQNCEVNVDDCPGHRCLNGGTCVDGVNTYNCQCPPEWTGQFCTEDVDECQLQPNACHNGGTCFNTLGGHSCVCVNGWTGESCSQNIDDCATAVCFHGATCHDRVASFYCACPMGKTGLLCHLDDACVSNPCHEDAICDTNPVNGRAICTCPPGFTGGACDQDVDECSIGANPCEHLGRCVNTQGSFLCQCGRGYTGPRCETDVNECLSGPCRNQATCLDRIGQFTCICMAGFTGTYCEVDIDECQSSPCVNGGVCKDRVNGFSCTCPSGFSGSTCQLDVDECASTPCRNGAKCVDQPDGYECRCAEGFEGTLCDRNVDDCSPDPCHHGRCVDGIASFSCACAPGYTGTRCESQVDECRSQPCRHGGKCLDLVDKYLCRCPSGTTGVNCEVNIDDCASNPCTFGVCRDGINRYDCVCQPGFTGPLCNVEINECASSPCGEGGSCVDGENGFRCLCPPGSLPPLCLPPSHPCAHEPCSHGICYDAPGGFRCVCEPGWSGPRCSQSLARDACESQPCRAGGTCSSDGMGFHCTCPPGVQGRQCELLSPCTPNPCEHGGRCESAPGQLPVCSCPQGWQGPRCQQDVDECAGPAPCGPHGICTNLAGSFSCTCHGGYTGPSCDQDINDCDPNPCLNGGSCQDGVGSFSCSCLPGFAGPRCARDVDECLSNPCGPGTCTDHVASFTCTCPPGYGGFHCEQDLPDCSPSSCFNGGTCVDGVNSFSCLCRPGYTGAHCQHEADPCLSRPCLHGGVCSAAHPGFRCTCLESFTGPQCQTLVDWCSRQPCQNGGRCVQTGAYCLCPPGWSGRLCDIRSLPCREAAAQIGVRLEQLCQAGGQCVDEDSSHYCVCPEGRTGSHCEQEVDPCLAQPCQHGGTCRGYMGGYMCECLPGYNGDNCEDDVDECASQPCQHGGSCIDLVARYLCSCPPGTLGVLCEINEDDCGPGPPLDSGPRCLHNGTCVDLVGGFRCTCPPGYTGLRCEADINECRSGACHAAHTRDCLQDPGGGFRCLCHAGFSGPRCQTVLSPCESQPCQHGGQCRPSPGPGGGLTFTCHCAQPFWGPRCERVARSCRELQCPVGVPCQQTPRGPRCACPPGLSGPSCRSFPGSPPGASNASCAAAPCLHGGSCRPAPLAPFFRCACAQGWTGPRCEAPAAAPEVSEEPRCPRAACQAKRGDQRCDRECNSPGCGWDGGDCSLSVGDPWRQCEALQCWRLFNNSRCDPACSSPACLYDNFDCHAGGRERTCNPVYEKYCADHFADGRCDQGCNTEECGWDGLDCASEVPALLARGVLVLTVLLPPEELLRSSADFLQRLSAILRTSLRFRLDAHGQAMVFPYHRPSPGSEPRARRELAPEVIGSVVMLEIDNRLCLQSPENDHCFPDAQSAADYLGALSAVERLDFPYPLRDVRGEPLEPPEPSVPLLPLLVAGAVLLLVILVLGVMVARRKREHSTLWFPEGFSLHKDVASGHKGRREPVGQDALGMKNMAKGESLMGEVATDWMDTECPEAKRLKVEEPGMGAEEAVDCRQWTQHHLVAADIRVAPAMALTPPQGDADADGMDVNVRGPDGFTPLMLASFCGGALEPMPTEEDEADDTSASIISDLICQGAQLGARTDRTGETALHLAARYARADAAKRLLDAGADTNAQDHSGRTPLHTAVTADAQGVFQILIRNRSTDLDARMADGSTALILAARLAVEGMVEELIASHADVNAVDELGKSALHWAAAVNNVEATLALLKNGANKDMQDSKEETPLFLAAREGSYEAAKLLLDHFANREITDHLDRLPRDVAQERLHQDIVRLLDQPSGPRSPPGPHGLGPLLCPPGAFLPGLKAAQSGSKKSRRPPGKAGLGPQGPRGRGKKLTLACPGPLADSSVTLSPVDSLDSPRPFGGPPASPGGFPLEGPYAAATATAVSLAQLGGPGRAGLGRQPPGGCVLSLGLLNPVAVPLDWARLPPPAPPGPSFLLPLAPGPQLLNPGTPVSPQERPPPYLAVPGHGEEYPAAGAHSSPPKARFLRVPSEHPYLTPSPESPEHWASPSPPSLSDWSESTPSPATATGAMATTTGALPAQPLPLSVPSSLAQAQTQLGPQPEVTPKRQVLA

For the molecule `C=CC[C@]1(C(=O)NCCN2CCOCC2)N=C(c2ccc(OCCCO)cc2)O[C@H]1c1ccccc1CN=[N+]=[N-]`, the composite z-score in assay [1] is 0.442; in assay [2] it was 1.46; in [3] it was -0.0078; in assay [4], 0.333; in assay [5], 0.837; in [6] it was 0.849. In addition, the composite z-score was found to be 1.23 in [7]; 0.171 in [9]; 0.0338 in assay [10]; 1.4 in assay [11]; 1.64 in [15]; 0.298 in [17]. Besides, the composite z-score was 0.641 in [18], -1.35 in assay [19] and 0.159 in [20]. In addition, the z-score in assay [8] is 1.81 (inactive); in assay [12], -0.0011 (inactive); in assay [13] it was -1.77 (inactive); in assay [14], -0.744 (inactive); in [16] it was 1.23 (inactive).
For the molecule `CC(C)(C)N1CC=CC23O[C@@H]4C=CCCOC(=O)C4[C@H]2C(=O)N(CCO)[C@@H]3C1=O` (stereo not given in full), the composite z-score in [1] is -0.0666; in assay [2], -0.46; in [3] it was -0.132; in assay [4] it was -0.133; in assay [5] it was -0.717; in assay [6], 0.767. The composite z-score is 1.48 in [7]; -0.474 in [9]; -0.236 in [10]; 0.13 in [11]; -1.67 in assay [15]; -0.267 in assay [17]. For the same molecule, the composite z-score in assay [18] was -0.365; in assay [19], -0.696; in assay [20], -0.112. Moreover, the z-score in assay [8] is 0.22 (inactive); in assay [12], -0.125 (inactive); in assay [13] it was -0.229 (inactive); in assay [14], -0.0913 (inactive); in [16], 0.976 (inactive).
With `C=CCOC(=O)[C@H]1[C@@H]2C(=O)O[C@@H](c3ccccc3)[C@@H](c3ccccc3)N2[C@@H](c2ccc(OCCOC(=O)[C@H]3C[C@H]4C(=O)N[C@@H](CC(C)C)C(=O)N4[C@H]3c3cccc(OCCO)c3)cc2)[C@]12C(=O)Nc1ccc(I)cc12`, the composite z-score in [1] is -0.475; in assay [2], 0.178; in assay [3], -0.0442; in [4], 0.823; in assay [5], 0.919; in [6], -0.403. In addition, the composite z-score in assay [7] was 1.17; in assay [9] it was 0.157; in assay [10], 0.0373; in [11] it was 1.48; in [15], 2.76; in assay [17], -0.0416. The composite z-score turned out to be 0.972 in assay [18], 0.97 in assay [19] and 0.0436 in [20]. For the same molecule, the z-score in assay [8] is 0.842 (inactive); in assay [12], 0.219 (inactive); in assay [13], 0.46 (inactive); in [14] it was 2.8 (inactive); in assay [16], -0.266 (inactive).
Regarding `COC(=O)[C@@]1(Cc2ccccc2)[C@H]2c3cc(C(=O)N(C)C)n(CCc4ccc(O)c(OC)c4)c3C[C@H]2CN1C(=O)c1ccccc1`, the composite z-score in assay [1] was 0.514; in assay [2] it was 0.283; in assay [3], 0.356; in [4], 0.557; in assay [5] it was 0.749; in assay [6] it was 0.258. Moreover, the composite z-score is 0.781 in assay [7]; 1.34 in [9]; 2.09 in assay [10]; -0.26 in [11]; 0.47 in assay [15]; 0.425 in [17]. Moreover, the values for the composite z-score in assay [18], in assay [19] and in assay [20] were 0.374, 0.489 and 0.992, respectively. Moreover, the z-score is 0.96 (inactive) in [8]; 0.031 (inactive) in assay [12]; -0.0531 (inactive) in [13]; 0.409 (inactive) in [14]; -0.452 (inactive) in assay [16].
As for `COC(=O)c1c(CC[C@@H](CO)NC(=O)N[C@H](Cn2cc(C3(O)CCCCC3)nn2)C(C)C)oc(C(C)=O)c1C(=O)OC`, the composite z-score in assay [1] was -0.413; in [2], 0.945; in assay [3], -0.003; in assay [4] it was 0.815; in [5], 0.759; in assay [6], 0.759. Further, the composite z-score in [7] is 1.07; in assay [9] it was 0.253; in assay [10], -0.0237; in [11] it was 1.57; in [15], 1.12; in [17], -0.0437. Moreover, the composite z-score was 1.86 in [18], 1.08 in [19] and 0.0274 in [20]. For the same molecule, the z-score was 0.324 (inactive) in assay [8]; -0.325 (inactive) in assay [12]; -2.39 (inactive) in [13]; 0.0762 (inactive) in [14]; 1.66 (inactive) in assay [16].
